Drawing on PubChem BioAssay (EPA / NIEHS), this text covers outcome and AC50 for 4 compounds.

Assay [1] is described as follows: ATG_GLI_CIS: Attagene CIS-FACTORIAL HepG2 Assay for human Zinc Finger Protein GLI1 (AID 2282945). Particulars: HepG2, Attagene cis-factorial reporter mRNA, GLI element; actives raise or lower the signal. Put shortly: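 Transiently transfected HepG2 cells report endogenous transcription factor activity via cis-element-driven reporter units. After 24 h compound exposure, reporter mRNA was measured by RT-PCR with capillary electrophoresis; bidirectional fitting against DMSO baseline.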

In assay [2] the target is Bile acid receptor (Homo sapiens) (UniProt Q96RI1). Kind of assay: ATG_IR1_CIS: Attagene CIS-FACTORIAL HepG2 Assay for human Nuclear Receptor Subfamily 1 Group H Member 4 (NR1H4), IR1 submotif (AID 2282946). Particulars: IR1 reporter transcription, actives raise or lower the signal. Put shortly:
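Fluorescence of capillary-separated, HpaI-digested RT-PCR reporter products gave IR1-element mRNA induction in HepG2 cells 24 h after dosing. Endogenous transcription factors drove the cis-regulated reporters; activity was fitted bidirectionally against DMSO.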

Assay [3] is described as follows: ATG_ISRE_CIS: Attagene CIS-FACTORIAL HepG2 Assay for human Interferon Regulatory Factor 1 (IRF1) binding to an Interferon-Stimulated Response Element (ISRE) (AID 2282948). Particulars: HepG2 ISRE cis-reporter (Attagene), mRNA transcription readout; actives raise or lower the signal. Put shortly: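 Endogenous transcription factor activity read as reporter transcript abundance via RT-PCR and capillary electrophoresis. HepG2 cells transiently transfected, 24 h chemical exposure. Gain or loss fitted against DMSO baseline.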

Assay [4] in a line: ATG_M_32_CIS: Attagene CIS-FACTORIAL HepG2 Assay for M32 Transcription Factor (Internal Marker) (AID 2282949).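 Further: background control marker of the multiplexed CIS panel rather than a real target.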 Conditions: HepG2 Attagene cis-factorial M32 reporter, mRNA; actives raise or lower the signal. Put shortly:
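Transient MRTU transfection of HepG2; 24 h compound treatment; TriZol RNA, oligo(dT) RT, reporter PCR, 6-FAM primer extension, HpaI cut, CE. Gain/loss of signal vs DMSO.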

The nature of assay [5]: ATG_M_06_CIS: Attagene CIS-FACTORIAL HepG2 Assay for M06 Transcription Factor (Internal Marker) (AID 2282950). Conditions: HepG2 Attagene CIS-FACTORIAL M06 internal marker reporter; actives raise or lower the signal. The method in brief: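 Internal background marker within multiplexed cis-reporter HepG2 system. Cells transiently transfected, dosed 24 h; reporter mRNA measured by RT-PCR, HpaI digestion and capillary electrophoresis. Bidirectional fit relative to DMSO.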

Assay [6] addresses Hypoxia-inducible factor 1-alpha (Homo sapiens) (UniProt Q16665). Briefly: ATG_HIF1a_CIS: Attagene CIS-FACTORIAL HepG2 Assay for human Hypoxia Inducible Factor 1 (HIF1A) (AID 2282951). Conditions: HepG2 Attagene cis-factorial HIF1a reporter transcription; actives raise or lower the signal. Put shortly:
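After 24 h chemical exposure of reporter-transfected HepG2 cells, reporter cDNA was PCR-amplified, labelled by 6-FAM primer extension (2 min 95 C, 20 s 68 C, 10 min 72 C), HpaI-cut (2 h, 37 C) and analysed by CE.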

Assay [7] deals with Heat shock factor protein 1 (Homo sapiens) (UniProt Q00613). Kind of assay: ATG_HSE_CIS: Attagene CIS-FACTORIAL HepG2 Assay for human Heat Shock Transcription Factor 1 (HSE) (AID 2282953). Conditions: HepG2 HSE cis-reporter, Attagene RNA transcription; actives raise or lower the signal. The method in brief: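 HepG2 cells transfected with cis-promoter reporter units sensing endogenous transcription factor activity; reporter mRNA quantified 24 h post-dose by RT-PCR and capillary electrophoresis of 6-FAM-labelled products. Bidirectional fitting against DMSO.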

A short description of assay [8]: ATG_MRE_CIS: Attagene CIS-FACTORIAL HepG2 Assay for human Metal Responsive Element (MRE) (AID 2282954). Particulars: HepG2 MRE cis-reporter transcription, Attagene multiplex; actives raise or lower the signal. The method in brief: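 RT-PCR/capillary electrophoresis readout of reporter mRNA, 24 h post-dosing, in HepG2 cells transfected with multiplexed cis-regulated reporter constructs. Gain or loss of signal fitted bidirectionally against DMSO baseline.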

The target of assay [9] is Paired box protein Pax-6 (Homo sapiens) (UniProt P26367). Briefly: ATG_Pax6_CIS: Attagene CIS-FACTORIAL HepG2 Assay for human Paired Box 6 (PAX6) (AID 2282956). Conditions: HepG2 CIS-FACTORIAL PAX6 reporter transcription, RNA readout; actives raise or lower the signal. Put shortly: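 Read-out is reporter transcript level, measured by RT-PCR with fluorescent primer extension and capillary electrophoresis after 24 h dosing of transfected HepG2 cells. Activity in either direction fitted relative to DMSO control.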

Assay [10] can be described thus: ATG_RORE_CIS: Attagene CIS-FACTORIAL HepG2 Assay for human RAR-related Orphan Receptor Element (RORE) (AID 2282959). Conditions: HepG2 Attagene cis-factorial RORE reporter, mRNA; actives raise or lower the signal. Put shortly:
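A 24-hour exposure of transfected HepG2 hepatoma cells precedes RNA isolation and reporter RT-PCR. Labeled products are digested with HpaI and resolved by capillary electrophoresis, with gain or loss of signal scored relative to DMSO.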

The nature of assay [11]: ATG_Sox_CIS: Attagene CIS-FACTORIAL HepG2 Assay for human SRY-box transcription factor (SOX) (AID 2282960). Conditions: HepG2 Attagene cis-factorial SOX reporter, mRNA; actives raise or lower the signal. The method in brief:
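HepG2, cis reporter units, 24 h exposure. Reporter mRNA: RT-PCR → FAM labelling → HpaI → CE fluorescence. Bidirectional fit vs DMSO.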

The target in assay [12] is Transcription factor Sp1 (Homo sapiens) (UniProt P08047). Kind of assay: ATG_Sp1_CIS: Attagene CIS-FACTORIAL HepG2 Assay for human Specificity Protein 1 (Sp1) (AID 2282961). Particulars: HepG2 Sp1 cis-reporter transcription, actives raise or lower the signal. Put shortly: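 Liver-derived HepG2 cells, cis-element reporter library, 24 h treatment; RNA isolated, cDNA amplified with reporter-specific primers, FAM-labeled fragments sized on capillary analyzer. DMSO baseline, bidirectional curve fit.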

A short description of assay [13]: ATG_SREBP_CIS: Attagene CIS-FACTORIAL HepG2 Assay for human Sterol Regulatory Element Binding (SREBP) (AID 2282962). Particulars: HepG2 Attagene cis-factorial SREBP reporter, mRNA; actives raise or lower the signal. The method in brief: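 Endogenous SREBP activity read as cis-element-driven reporter transcript in transiently transfected HepG2, 24 h post-dosing; quantified via RT-PCR plus capillary electrophoresis of fluorescent fragments. Gain or loss of signal fitted relative to DMSO baseline.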

Assay [14] addresses Signal transducer and activator of transcription 3 (Homo sapiens) (UniProt P40763). Briefly: ATG_STAT3_CIS: Attagene CIS-FACTORIAL HepG2 Assay for human Signal Transducer and Activator of Transcription 3 (STAT3) (AID 2282963). Particulars: HepG2, Attagene cis-factorial STAT3 reporter transcription; actives raise or lower the signal. The method in brief: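 Readout: fluorescent reporter mRNA fragments resolved by capillary electrophoresis. Setup: HepG2 transfected with MRTUs reporting endogenous transcription-factor activity, dosed 24 h. Gain or loss of signal fitted bidirectionally against DMSO control.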

A short description of assay [15]: ATG_TA_CIS: Attagene CIS-FACTORIAL HepG2 Assay for human TA Basal Promoter (AID 2282964). Conditions: HepG2 Attagene CIS-factorial TA basal promoter reporter; actives raise or lower the signal. Put shortly:
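HepG2 cells transiently transfected with multiple reporter units under cis promoter elements, reporting endogenous transcription factor activity; this endpoint tracks the TA basal promoter as background control. Reporter mRNA after 24 h dosing measured by RT-PCR/capillary electrophoresis; bidirectional fits versus DMSO.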

Assay [16] in a line: ATG_PBREM_CIS: Attagene CIS-FACTORIAL HepG2 Assay for human Phenobarbital-responsive Enhancer Module (PBREM) (AID 2282955). Conditions: HepG2 PBREM cis-reporter, Attagene multiplexed transcription; actives raise or lower the signal. The method in brief: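 Measures endogenous factor action on a phenobarbital-responsive enhancer module. HepG2 transiently carrying cis reporters, 24 h treatment, mRNA read-out by RT-PCR plus capillary electrophoresis.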

The nature of assay [17]: ATG_PXRE_CIS: Attagene CIS-FACTORIAL HepG2 Assay for human Pregnane X Receptor Element (PXRE) (AID 2282957). Conditions: HepG2 Attagene CIS-FACTORIAL PXRE reporter, mRNA; actives raise or lower the signal. The method in brief:
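Read-out: fluorescence of reporter-specific RT-PCR products resolved by capillary electrophoresis, fitted bidirectionally relative to DMSO. Human HepG2 liver cells carried transfected cis-promoter reporter units and were exposed to chemicals for 24 h.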

Assay [18] can be described thus: ATG_PPRE_CIS: Attagene CIS-FACTORIAL HepG2 Assay for human Peroxisome Proliferator-activated Response Element (PPRE) (AID 2282958). Conditions: HepG2 PPRE cis-element reporter, Attagene transcription factor profiling; actives raise or lower the signal. The method in brief:
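PPRE activity in HepG2: transient cis-reporter transfection, 24 h compound incubation, reporter mRNA by RT-PCR and CE fluorescence; gain/loss fitted against DMSO.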

The AC50 is the concentration at which the activity in the assay is half-maximal.

SMILES strings stand for the structures. Active and inactive are the calls of the source. How the source made its calls: active means hit-call score of the fitted dose curve at least 0.9, where 1 is the maximum; inactive means score below 0.9.

Chain of Paired box protein Pax-6 (Homo sapiens) (P26367 whole entry, looked up): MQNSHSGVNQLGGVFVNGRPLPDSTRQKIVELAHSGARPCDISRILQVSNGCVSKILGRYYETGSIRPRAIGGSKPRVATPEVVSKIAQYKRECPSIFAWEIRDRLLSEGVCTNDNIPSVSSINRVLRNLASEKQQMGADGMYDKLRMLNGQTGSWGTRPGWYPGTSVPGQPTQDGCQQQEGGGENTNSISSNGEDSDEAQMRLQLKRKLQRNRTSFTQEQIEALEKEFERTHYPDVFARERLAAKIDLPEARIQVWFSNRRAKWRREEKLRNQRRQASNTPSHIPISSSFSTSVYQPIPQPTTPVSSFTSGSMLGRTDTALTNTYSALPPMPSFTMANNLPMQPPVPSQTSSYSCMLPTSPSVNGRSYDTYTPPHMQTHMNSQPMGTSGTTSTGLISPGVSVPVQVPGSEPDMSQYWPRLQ
Chain of Transcription factor Sp1 (Homo sapiens) (P08047 whole entry, looked up, the tested form may be a part): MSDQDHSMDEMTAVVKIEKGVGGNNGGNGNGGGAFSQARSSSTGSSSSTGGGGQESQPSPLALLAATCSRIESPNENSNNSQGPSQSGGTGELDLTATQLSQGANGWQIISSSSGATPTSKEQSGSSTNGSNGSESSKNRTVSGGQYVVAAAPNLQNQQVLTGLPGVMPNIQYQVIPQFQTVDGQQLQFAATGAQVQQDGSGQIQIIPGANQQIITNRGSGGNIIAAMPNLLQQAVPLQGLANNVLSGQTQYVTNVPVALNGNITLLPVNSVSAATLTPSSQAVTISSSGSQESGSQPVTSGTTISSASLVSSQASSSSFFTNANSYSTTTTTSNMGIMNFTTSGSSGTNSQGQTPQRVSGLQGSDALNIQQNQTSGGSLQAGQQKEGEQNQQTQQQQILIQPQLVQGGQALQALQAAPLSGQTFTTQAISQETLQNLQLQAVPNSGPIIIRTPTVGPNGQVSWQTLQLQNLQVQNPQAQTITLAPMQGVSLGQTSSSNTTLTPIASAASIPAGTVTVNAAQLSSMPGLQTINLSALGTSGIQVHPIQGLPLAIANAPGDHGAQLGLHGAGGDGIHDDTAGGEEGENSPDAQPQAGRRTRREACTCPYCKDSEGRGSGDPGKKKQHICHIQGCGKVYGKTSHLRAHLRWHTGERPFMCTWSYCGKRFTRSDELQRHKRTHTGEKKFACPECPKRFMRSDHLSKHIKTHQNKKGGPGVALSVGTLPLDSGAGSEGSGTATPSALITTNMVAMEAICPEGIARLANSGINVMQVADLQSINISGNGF
Chain of Heat shock factor protein 1 (Homo sapiens) (Q00613 whole entry, looked up): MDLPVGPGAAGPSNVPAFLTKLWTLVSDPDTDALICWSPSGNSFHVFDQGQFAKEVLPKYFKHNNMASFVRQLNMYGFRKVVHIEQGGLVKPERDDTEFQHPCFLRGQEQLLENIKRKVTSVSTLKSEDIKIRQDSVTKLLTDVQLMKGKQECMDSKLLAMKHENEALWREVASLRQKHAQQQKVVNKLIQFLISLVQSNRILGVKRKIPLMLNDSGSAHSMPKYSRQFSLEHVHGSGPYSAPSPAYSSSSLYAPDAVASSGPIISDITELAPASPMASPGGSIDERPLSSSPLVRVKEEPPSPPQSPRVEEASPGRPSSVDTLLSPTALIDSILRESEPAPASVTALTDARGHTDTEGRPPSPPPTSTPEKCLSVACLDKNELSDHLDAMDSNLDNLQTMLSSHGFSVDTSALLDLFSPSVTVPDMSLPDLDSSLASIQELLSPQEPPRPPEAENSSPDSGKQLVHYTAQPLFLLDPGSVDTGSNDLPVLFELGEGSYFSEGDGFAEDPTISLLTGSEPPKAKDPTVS
Chain of Hypoxia-inducible factor 1-alpha (Homo sapiens) (Q16665 whole entry, looked up): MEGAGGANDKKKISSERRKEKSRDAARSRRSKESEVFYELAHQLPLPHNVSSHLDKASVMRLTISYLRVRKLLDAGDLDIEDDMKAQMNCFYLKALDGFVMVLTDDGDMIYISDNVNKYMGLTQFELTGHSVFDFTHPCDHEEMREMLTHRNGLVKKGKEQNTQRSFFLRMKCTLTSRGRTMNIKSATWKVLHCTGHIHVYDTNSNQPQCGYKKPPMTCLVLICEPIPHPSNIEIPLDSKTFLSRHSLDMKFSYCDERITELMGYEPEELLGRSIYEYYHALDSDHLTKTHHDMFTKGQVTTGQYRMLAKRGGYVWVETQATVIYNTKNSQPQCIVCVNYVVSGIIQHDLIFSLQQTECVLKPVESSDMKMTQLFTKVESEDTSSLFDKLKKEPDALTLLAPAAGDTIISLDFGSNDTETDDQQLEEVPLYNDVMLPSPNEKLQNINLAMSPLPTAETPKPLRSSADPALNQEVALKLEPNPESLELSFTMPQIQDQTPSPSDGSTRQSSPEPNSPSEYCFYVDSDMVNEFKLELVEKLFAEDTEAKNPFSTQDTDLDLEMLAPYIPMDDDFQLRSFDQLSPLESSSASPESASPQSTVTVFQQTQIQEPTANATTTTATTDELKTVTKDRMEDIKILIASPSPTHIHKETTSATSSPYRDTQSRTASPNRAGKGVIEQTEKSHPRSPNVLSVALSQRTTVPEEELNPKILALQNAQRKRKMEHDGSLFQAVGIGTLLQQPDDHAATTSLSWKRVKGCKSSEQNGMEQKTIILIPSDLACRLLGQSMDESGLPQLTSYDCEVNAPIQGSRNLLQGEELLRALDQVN
Chain of Signal transducer and activator of transcription 3 (Homo sapiens) (P40763 whole entry, looked up, the tested form may be a part): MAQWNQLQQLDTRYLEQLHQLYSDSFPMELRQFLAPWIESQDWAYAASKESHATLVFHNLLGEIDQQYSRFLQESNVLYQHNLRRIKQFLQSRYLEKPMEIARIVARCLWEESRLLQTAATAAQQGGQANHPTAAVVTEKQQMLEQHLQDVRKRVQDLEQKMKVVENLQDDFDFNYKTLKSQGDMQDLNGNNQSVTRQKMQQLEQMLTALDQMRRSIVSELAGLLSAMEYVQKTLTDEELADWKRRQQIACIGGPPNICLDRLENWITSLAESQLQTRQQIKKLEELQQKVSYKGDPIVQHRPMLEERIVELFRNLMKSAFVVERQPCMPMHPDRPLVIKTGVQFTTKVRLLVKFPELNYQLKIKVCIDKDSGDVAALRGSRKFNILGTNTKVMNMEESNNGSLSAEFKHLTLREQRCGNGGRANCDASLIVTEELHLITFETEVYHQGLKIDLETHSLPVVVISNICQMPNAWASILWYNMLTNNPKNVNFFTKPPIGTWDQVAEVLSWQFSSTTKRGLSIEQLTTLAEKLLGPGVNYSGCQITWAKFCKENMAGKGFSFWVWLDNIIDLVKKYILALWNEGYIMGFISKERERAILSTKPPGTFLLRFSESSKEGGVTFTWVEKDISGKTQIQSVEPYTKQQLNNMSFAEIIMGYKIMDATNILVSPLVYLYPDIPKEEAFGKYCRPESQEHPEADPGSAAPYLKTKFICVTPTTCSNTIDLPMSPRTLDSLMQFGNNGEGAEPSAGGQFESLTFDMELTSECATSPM
Chain of Bile acid receptor (Homo sapiens) (Q96RI1 whole entry, looked up): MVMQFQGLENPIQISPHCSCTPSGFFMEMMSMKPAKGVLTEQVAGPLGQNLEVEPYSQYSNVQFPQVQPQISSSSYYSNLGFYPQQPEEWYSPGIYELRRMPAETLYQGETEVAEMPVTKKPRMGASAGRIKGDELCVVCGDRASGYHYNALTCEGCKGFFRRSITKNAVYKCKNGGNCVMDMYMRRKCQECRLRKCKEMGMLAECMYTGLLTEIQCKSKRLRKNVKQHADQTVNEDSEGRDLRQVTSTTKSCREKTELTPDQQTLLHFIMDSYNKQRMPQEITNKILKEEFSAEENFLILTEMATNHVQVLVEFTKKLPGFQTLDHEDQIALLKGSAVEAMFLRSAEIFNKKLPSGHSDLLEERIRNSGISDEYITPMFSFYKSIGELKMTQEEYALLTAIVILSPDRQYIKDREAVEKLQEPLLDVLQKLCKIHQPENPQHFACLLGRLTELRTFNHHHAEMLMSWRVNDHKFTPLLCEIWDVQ

In the case of `C=CCOC(=O)c1ccccc1C(=O)OCC=C`, the compound was called inactive in assay [1], in [3], in [4], in assay [5], in [6] and in [7]. In addition, the result in assay [8], in assay [9], in assay [10], in assay [11], in assay [12] and in assay [13] was inactive. In addition, the compound was called inactive in [14] and in [15]. The concentration at half-maximal activity (AC50) in assay [2] was 25.9 µM (active).

With `Cc1cccc(C)c1O`, the result in assay [1], in assay [3], in [4], in assay [5], in [6] and in [7] was inactive. In addition, the compound was called inactive in [8], in assay [16], in [9], in assay [17], in assay [18] and in assay [10]. Moreover, the outcome in assay [11], in [12], in assay [13], in assay [14] and in [15] was inactive.

As for `CCOc1ccc2c(c1)C(C)=CC(C)(C)N2`, the outcome in assay [1], in assay [3], in assay [4], in [5], in assay [16] and in assay [11] was inactive. Moreover, the compound was classed as inactive in assay [13] and in assay [14]. The AC50 in [7] was 152 µM (active); in assay [8], 148 µM (active); in assay [9] it was 100 µM (active); in [18], 78.8 µM (active); in assay [10], 100 µM (active); in assay [12], 78.9 µM (active). In [15], the AC50 is 100 µM (active).

For the compound `CN1CCCC1=O`, the compound was classed as inactive in assay [1], in assay [3], in [4], in assay [5], in assay [6] and in assay [7]. Further, the outcome in assay [8], in assay [9], in [10], in assay [11], in assay [12] and in [13] was inactive. The result in assay [14] and in [15] was inactive.
